# PubChem BioAssay AID1508600 (Functional Genomics Laboratory (NCATS/FGL), 2020)
# The whole screen tested about 53,000 sequences, of which about 3,700 (7%) were called active. This excerpt belongs to a sample that is enriched for actives. Unmarked numbers belong to inactive results.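 Rule for the calls: active = gene knockdowns whose robust z-score for IL-1 alpha signal is at least 2 or at most -2, so actives lie on both sides; inactive = the rest.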
# Assay: Components of the Cytosolic LPS Sensing Pathway: Gene Identification via Genome-wide siRNA Screen;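 note: robust z of the log signal after scaling to non-targeting control siRNA wells of the plate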
# Details: RAW264.7 macrophages, IL-1a HTRF, actives lie on both sides, screened at 100 nM (by protocol), cells primed 5 h with Pam3CSK4 first
# Method in brief: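 IL-1a HTRF of supernatants after 24 hour LipidA transfection of Pam3CSK4-primed (5 hours) RAW264.7 cells, 48h post-siRNA transfection (100 nM). Scores: percent of plate negative-control median, then log-based robust z-score.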
row,Sequence,z-score
1,CCAAAAAGUUCAGUGUAAUTT against Rad9b,-1.09
2,GGAAUGGAUAAAAACAUUGTT against Tank,1.27
3,GGAUCCAGACUUAAGCUUATT against Zgpat,2.57 (active)
4,GGAUUACCGGCAGCUGGAATT against Dnm1,2.24 (active)
5,GGAAGAAGCCACCAUGUACTT against Pbx4,-1.75
6,GGCAGUAGCCUUGUCUGUCTT against Prrx2,-1.42
7,GCCUGUGCAAAAAGUAGGGTT against Grasp,-0.0182
8,GGUAAAGACUGGAUGGCUATT against Art5,2.14 (active)
9,GCAACACACCAUAUCAGGATT against Tas2r135,-0.322
10,GGAGUGUUGGGAGCAGGAATT against Tnni1,2.71 (active)
11,GCUAGACCUAAGGAGCAAATT against Axin1,3.59 (active)
12,CCAGGAUCAAAGAACUUAUTT against Olfr1424,-3.39 (active)
13,GGACCAUCCUACAUCGGUCTT against Fpgs,1.02
14,GGAAAAACUGUGCAAAUAATT against Krt75,1.26
15,CCUGUUUUCCGACUUGUUGTT against Il4ra,0.809
16,GGAAUAACAGCCUUGUAUUTT against Slc25a15,-0.145
17,CCUUCUAAACACUUGACUUTT against Ugt2b5,0.106
18,GGCCAAGAAACAUGCCCUATT against Pbx2,0.168
19,CCAGUCAACAAGAAUCAGATT against Rptn,-0.105
20,GCUCCUCUCCAAGGUCAUUTT against Olfr96,0.652
21,GGUGGAAUACUUGGAGCAGTT against Gstm4,2.98 (active)
22,GCAAUAAUGGCAAUUACGGTT against Slc35f4,1.13
23,GCAACAAAUCAGAUUUGACTT against Dhdh,0.246

row,Sequence,z-score
1,GGGUGUAUUACCUCUCUCUTT against Pygl,2.12 (active)
2,CGAUCACCUUAGUAAAUACTT against Ykt6,0.233
3,GGAAAUAGAUCCUUUUUGATT against 2510039O18Rik,0.861
4,GGGAGAAUUGUAGAUUAUUTT against Myo10,0.475
5,GGAAAAUGUCCGUAAAAGGTT against Dtx2,0.196
6,GUUGAUGGAAACCAUGGAATT against Phf11d,-0.504
7,GGUGGACUCUGUUUAAAAATT against Mtnr1a,0.971
8,GGAGUUUGAACAUAUGAAGTT against Rcn1,-0.417
9,CCCACAGGGAUUUAUUUAUTT against Slc37a1,-0.362
10,GGAAAGACCUCUUGAUAGGTT against Tbkbp1,0.113
11,GGAGAUCCUAGGCUUGAACTT against Vsx2,0.279
12,GCUGUCAGAAAUCUUCGACTT against E2f4,2.65 (active)
13,GGAUUCCUGUUAAAAGUCUTT against Azin1,-0.152
14,GGGCUGAAUAAGGAACUGUTT against Nudt16l2,1.46
15,GGGCUUAAGCUUUGAGGGUTT against Foxs1,0.213
16,GGUUUGUCAAUGAUACUAATT against Adam17,2.49 (active)
17,GCUUAUUUGUGGUACACGGTT against D030056L22Rik,0.112
18,GGUGCUCAGCAUGUUUGCUTT against Avpr1b,-1.06
19,GCCAUACAUAAACUACAAUTT against Gulo,-0.175
20,GGGACAACAUGGAUUCAAGTT against Sult1c2,0.685
21,GCUUGCACUGGACUCAACUTT against Pax4,-2.76 (active)
22,GCACAUGGGAGACUAUGAATT against Necab2,-1.14
23,GGUGAUGGGCAAGGUGUUCTT against Syvn1,0.25

row,Sequence,z-score
1,GGUCUUCCAGAACAAUUACTT against Prtn3,0.439
2,GGGUUCAAGAGAUGAUAUUTT against Usp11,0.245
3,CGGACAAAGGACGAGUGUUTT against Fn3krp,3.02 (active)
4,GCACAGCUACCAUUCACAATT against Nxpe2,-1.97
5,GGCCAAAGGCAUCAGGCAUTT against Gsto2,-1.7
6,GCGAGUGCUAACAUGAAAGTT against Sar1a,-0.0783
7,GGCCUCUUAUGUCAACCUGTT against Rpsa,-1.57
8,GGACUUAUUUCUUUAAGGATT against Mmp17,-0.567
9,GGCUGAAAAGAAAAACAGATT against Rgs5,-0.378
10,GGAACUCCUGACUCUCAGATT against Htra2,-1.19
11,CCAUGACAUUUCCUAAGUUTT against Sall3,-0.2
12,GGUGUCCACAUUAAAUUACTT against Foxb1,2.21 (active)
13,GAGUGUGCAUUUUGUUAGUTT against Olfr136,0.763
14,GGAAGGUAUCCACUGUGCATT against Nme6,-1.46
15,GGAUCCUCUGGUAAAGGGATT against Gng11,-1.75
16,GGUCAAUGAACAGCACCGGTT against Igfbp2,0.723
17,GGCAGUGGAGUGUAUGGAUTT against Popdc2,-0.531
18,GCUCAGUUUAUACCAAAAUTT against Api5,-2.31 (active)
19,CGAAAAGGUGUGGCCAUCATT against Eif4a3,-0.664
20,CCUGUGCUCUUAUUAUCAATT against Rpp14,0.693
21,GGAUACAAUCAUCGCCAUCTT against Olfr101,1.3
22,GGACAAUACGGAGAAAGAUTT against Mdfic,-0.522
23,GGCUCUAACUAUUAUGUGCTT against Psmc4,-2.9 (active)
